SMILES strings stand for the structures. Inconclusive results are not listed. Calls of active or inactive are those of the source. Calls come from the whole dose curve; as a rule, active = well fitted inhibition curve with a large enough effect; inconclusive = small, poorly fitted or top-dose-only effect; inactive = no such curve, though single readings can be large or run the other way.

The nature of the test: Counterscreen for APE1 Inhibitors: Fluorescent Dye Displacement Validation Assay (AID 1707). The settings on record: fluorescent dye displacement from DNA; series mostly up to 57.1 µM. An excerpt: In order to distinguish true inhibitors of DNA-processing enzymes from promiscuous DNA-binding compounds among screening assay hits, we developed a homogeneous and miniaturized assay based on fluorescent dye displacement test as originally described by Tse and Boger (Accounts of Chemical Research (2004) 37: 61-69). The assay is based on the strong enhancement of fluorescence when Thiazole Orange (ThO) binds to double-stranded DNA: conversely, in the presence of a DNA-binding compound, Thiazole Orange is displaced from the DNA and its fluorescence is reduced.
Buffer. 50 mM Tris-HCl (pH7.5) containing 50mM NaCl, 2 mM MgCl2, and 0.01% Tween-20.
Buffer containing 250 nM ThO in columns 3 and 4 as negative control (no dsDNA).
Reaction mixture: 250 nM ThO and 50 nM dsDNA at final concentration dispensed throughout the plate: in columns 1, 2, 5-48. Column 1 is neutral (100% activity).
5''TAMRA- TC ACC FTC GTA CGA CTC
3'' AG TGG GAG CAT GCT GAG
where F denotes tetrahydrofuran.
Control: Pintool transfer of control compound WB64 (W4761, Sigma-Aldrich) to column 2 of all assay plates as a two-fold 16-point dilution in duplicate (concentration range 5.75 uM - 0.175 nM).
Four uL of reaction mixtures were dispensed to 1536-well Greiner black solid bottom plates. Compounds (23 nL) were transferred […] in order to measure the endpoint fluorescence using 480 nm excitation and 540 nm emission fluorescence protocol.
Turning to `CCn1cc(C(=O)O)c(=O)c2cc3c(cc21)OCO3`, the molecule was classed as inactive.

On to `CCCNC(C)C(=O)Nc1ccccc1C` (stereo not given), for which the molecule was classed as inactive.

In the case of `Cc1nnc(SCC2=C(C(=O)O)N3C(=O)[C@@H](NC(=O)Cn4cnnn4)[C@H]3SC2)s1`, the outcome was inactive.

For `Cc1ccc(S(=O)(=O)NC(=O)NN2CCCCCC2)cc1`, the molecule was called inactive.

For `CN(C)C/C=C(/c1ccc(Br)cc1)c1cccnc1`, the molecule was called inactive.

As to `CN(C)CC[C@@H](c1ccc(Br)cc1)c1ccccn1`, the molecule was classed as inactive.

Regarding `Brc1c(NC2=NCCN2)ccc2nccnc12`, the call was inactive.

As for `CCc1c(C)[nH]c2c1C(=O)C(CN1CCOCC1)CC2` (stereo not given), the outcome was inactive.

Regarding `CN/C(=C\[N+](=O)[O-])NCCSCc1ccc(CN(C)C)o1`, the molecule was called inactive.

As to `C[C@]12CCC(=O)C=C1CC[C@@H]1[C@@H]2C(=O)C[C@@]2(C)[C@H]1CC[C@]2(O)C(=O)CO`, the molecule was classed as inactive.

With `CN(C)CC/C=C1\c2ccccc2COc2ccccc21`, the call was inactive.

Consider `Cc1ccc(=O)n(-c2ccccc2)c1`, for which the result was inactive.

As to `O=C(O)CCCCCCCC(=O)O`, the call was inactive.

With `CCn1ccnc1CC1COc2ccccc2O1` (stereo not given), the molecule was classed as inactive.

On to `CCN(CC)CCNC(=O)c1ccc(NC(C)=O)cc1`, for which the molecule was classed as inactive.

In the case of `c1ccc2c(c1)CCCC2C1=NCCN1` (stereo not given), the call was inactive.

Turning to `CCN1CCc2nc(N)oc2CC1`, the molecule was classed as inactive.

As to `CO[C@@]1(NC(=O)CSCC#N)C(=O)N2C(C(=O)O)=C(CSc3nnnn3C)CS[C@@H]21`, the molecule was called inactive.

Consider `CCC(=O)c1ccc2c(c1)N(CCCN(C)C)c1ccccc1S2`, for which the molecule was classed as inactive.

As to `CC(C(=O)O)c1ccc(CC2CCCC2=O)cc1` (stereo not given), the result was inactive.

Consider `CC(C)NNC(=O)c1ccncc1`, for which the molecule was called inactive.

As for `CCOC(=O)C1=C(C)NC(C)=C(C(=O)OC)C1c1cccc([N+](=O)[O-])c1` (stereo not given), the call was inactive.

As for `COC(=O)[C@H]1[C@H]2C[C@@H]3c4[nH]c5cc(OC)ccc5c4CCN3C[C@H]2C[C@@H](OC(=O)c2cc(OC)c(OC)c(OC)c2)[C@@H]1OC`, the outcome was inactive.

Take `CC(=O)OC(C)C[N+](C)(C)C` (stereo not given): the call was inactive.

As to `Nc1nc(N)c2nc(-c3ccccc3)c(N)nc2n1`, the molecule was called inactive.

On to `O=C1NCN(c2ccccc2)C12CCN(CCCC(c1ccc(F)cc1)c1ccc(F)cc1)CC2`, for which the outcome was inactive.

As to `CCN(CC)CCNC(=O)c1cc(S(C)(=O)=O)ccc1OC`, the outcome was inactive.

In the case of `CCNC(=O)N1CCN(CCCC(c2ccc(F)cc2)c2ccc(F)cc2)CC1`, the call was inactive.

Regarding `CSc1ccc(C(=O)c2[nH]c(=O)[nH]c2C)cc1`, the call was inactive.

Regarding `COCCOC(=O)C1=C(C)NC(C)=C(C(=O)OC(C)C)C1c1cccc([N+](=O)[O-])c1` (stereo not given), the result was inactive.

Regarding `CCCN1C[C@H](CSC)C[C@@H]2c3cccc4[nH]cc(c34)C[C@H]21`, the call was inactive.

With `Cc1cc(C)c(/C=C2\C(=O)Nc3ccccc32)[nH]1`, the call was inactive.

With `NC(Cc1ccc(Cl)cc1)C(=O)O` (stereo not given), the molecule was called inactive.

As for `CN(C)C(=O)Oc1cccc([N+](C)(C)C)c1`, the molecule was called inactive.

For the molecule `COc1ccc([C@@H]2Sc3ccccc3N(CCN(C)C)C(=O)[C@@H]2OC(C)=O)cc1`, the molecule was classed as inactive.

For the molecule `CCN1CCC[C@H]1CNC(=O)c1c(O)c(Cl)cc(Cl)c1OC`, the result was inactive.

Turning to `CN(C(=O)CCCOc1ccc2[nH]c(=O)ccc2c1)C1CCCCC1`, the molecule was classed as inactive.

In the case of `C[C@]12CCC(=O)C=C1CC[C@@H]1[C@@H]2CC[C@@]2(C)[C@H]1CC[C@]2(O)C(=O)CO`, the result was inactive.

Regarding `C[N+](C)(C)CCOC(=O)CCC(=O)OCC[N+](C)(C)C`, the call was inactive.

As to `OCCN1CCN(CCCN2c3ccccc3C=Cc3ccccc32)CC1`, the molecule was classed as inactive.

These data come from PubChem BioAssay (NCATS).
